We go through 13 compounds from PubChem BioAssay (NCATS).

Several values for one entry are separate records, joined by “and”; a condition that tells them apart may be missing. Equal values may be shown once. Unmarked numbers belong to inactive results. Records with an inconclusive call do not appear. More than one record can exist for a structure, and the calls need not agree. Activity calls are given as the source filed them. Unless noted, the call rests on the fitted dose curve; in most records, active means well fitted curve in either direction with a large enough effect (not every such curve was filed as active); inconclusive means small, poorly fitted or top-dose-only effect, or another doubt; inactive means flat fitted curve, though single readings scatter.

A short description of assay [1]: AP1 Signaling Pathway (AID 357).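 Further: ME-180 reporter cells stimulated with EGF at its EC50 level; on the % scale 0 is the no-effect control and ±100 the full control effect.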 As to conditions: ME-180 AP-1-bla reporter, EGF-induced, beta-lactamase ratio, 5 h; at 17.2 µM (top of the series) unless noted. Put shortly:
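Beta-lactamase reporter under AP-1 response element, ME-180 background. Stimulus: EC50 EGF. Compound exposure 5 h, 37 °C. Detection: CCF4, 2.5 h RT, 460/530 nm. Values: AC50 from titration.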

For assay [2], the target named is Cytochrome P450 1A2 (Homo sapiens) (UniProt P05177). In words: p450-cyp1a2 (AID 410; calls by dose curve; further: potency means the concentration at half of the fitted maximal effect;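 on activity change, negative = inhibition: -100% = full effect of reference inhibitor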). Put shortly: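 Human CYP1A2 (20nM) demethylated Luciferin-ME at its Km (100uM) in 100mM KPO4. After 10 min compound preincubation, NADPH regeneration ran the reaction 60 min at room temperature. Luciferin was read by luminescence, normalized to 57 uM furafylline.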
Chain of Cytochrome P450 1A2 (Homo sapiens) (P05177 whole entry, looked up): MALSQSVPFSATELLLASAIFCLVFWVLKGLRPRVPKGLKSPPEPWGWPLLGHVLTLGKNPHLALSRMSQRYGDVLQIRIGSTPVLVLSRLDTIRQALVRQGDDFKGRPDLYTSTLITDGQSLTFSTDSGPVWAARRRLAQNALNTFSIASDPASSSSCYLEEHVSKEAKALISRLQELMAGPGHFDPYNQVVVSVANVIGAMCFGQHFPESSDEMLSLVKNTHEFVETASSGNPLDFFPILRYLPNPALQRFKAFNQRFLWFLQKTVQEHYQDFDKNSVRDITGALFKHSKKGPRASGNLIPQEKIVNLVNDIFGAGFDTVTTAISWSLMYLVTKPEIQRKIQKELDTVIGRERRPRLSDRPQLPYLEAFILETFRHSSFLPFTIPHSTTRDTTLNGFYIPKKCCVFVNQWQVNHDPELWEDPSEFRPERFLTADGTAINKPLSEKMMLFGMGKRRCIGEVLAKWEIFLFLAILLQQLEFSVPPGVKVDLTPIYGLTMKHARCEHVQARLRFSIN
A short description of assay [3]: NFAT Signaling Pathway (AID 444).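 Further: carbachol stimulus at about its EC50 of 1 µM final; on the % scale 0 is the no-effect control and ±100 the full control effect.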 As to conditions: Jurkat NFAT-bla M1, carbachol, beta-lactamase ratio, 5 h; at 17.2 µM (top of the series) unless noted. Put shortly: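 Jurkat cells carrying an NFAT-driven β-lactamase reporter and co-transfected muscarinic M1 receptor were treated with compound plus carbachol (1 uM final, an EC50 level) for 5 h at 37 °C. CCF4 loading followed for 1 h at RT; 460/530 nm ratio gave %activity.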

Assay [4] concerns the target Glucocorticoid receptor (Homo sapiens) (UniProt P04150). Put plainly: GR-GFP Redistribution (AID 450;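 active means compounds whose dose series gives a full or clear partial fitted curve of increased nuclear translocation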; further: potency means the concentration at half of the fitted maximal effect). As to conditions: U2OS GR-GFP nuclear translocation, laser cytometry, 2 h.
Assay [5] concerns the target Mitogen-activated protein kinase 10 (Mus musculus) (UniProt Q61831). In words: JNK3 AlphaScreen Assay (AID 530).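 Further: kinase came from lysate of stimulated human HepG2 cells; signal reports phosphorylation of biotinylated GST-cJun 1-79 at Ser73 with 10 µM ATP; on the % scale 0 is the no-effect control and ±100 the full control effect.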 Put shortly:
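JNK3 came from HepG2 lysates pre-activated with IL-1beta and TNF-alpha and phosphorylated biotinylated GST-cJun (1-79) at 10 uM ATP, pH 7.6, room temperature. Compounds were titrated. AlphaScreen signal used anti-phospho-cJun (Ser73) antibody.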

The target of assay [6] is 3',5'-cyclic-AMP phosphodiesterase 4B (Homo sapiens) (UniProt Q07343). In words: qHTS Assay for Inhibitors of PDE-IV (AID 607; active means well fitted activation curve with a large enough effect in the main read-out, with a control signal flat, not every such curve was filed as active; further: % of control where 0% means no effect). The essentials:
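HEK293 ACTOne cells with CNG channel (1000/well), endogenous PDE4; membrane potential dye, compounds up to 22.9 uM final. Fluorescence Ex 535/Em 590; RO 20-1724 (100 uM final) as reference.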

Assay [7] is described as follows: Cell Viability - BJ (AID 421; calls by dose curve;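 further: potency means the concentration at half of the fitted maximal effect; cells exposed to compound for 40 hours at 37 °C before readout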). Particulars: BJ fibroblast viability, qHTS. The essentials: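 Normal human BJ foreskin fibroblasts, 1500/well in complete medium, treated 40 hr at 37 °C. Cellular ATP by CellTiter-Glo luminescence; normalized to DMSO and 100 uM tamoxifen, AC50 from Hill fit.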
Assay [8] can be described thus: Cell Viability - Jurkat (AID 426;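 active means dose-dependent loss of cell ATP signal giving a full or clear fitted curve, ranked by lower potency value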; further: potency means the concentration at half of the fitted maximal effect). As to conditions: qHTS. Put shortly: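 Jurkat (clone E6-1, human T-cell leukemia) cells, 5000/well in complete medium, were exposed to compound for 40 hr at 37 °C. Viability was read as intracellular ATP by CellTiter-Glo luminescence; AC50 came from Hill fits of concentration-response data.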
Assay [9] in a line: Cell Viability - Hek293 (AID 427;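 active means compounds whose dose-response curve shows a full or clear partial loss of cell viability, called from curve shape rather than a numeric limit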;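 further: potency means the concentration at half of the fitted maximal effect; cells exposed to compound for 40 hours at 37 °C before reading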). As to conditions: qHTS. Put shortly:
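HEK293 cells in complete medium were exposed to compound for 40 hr at 37 °C, then cellular ATP was read by CellTiter-Glo luminescence. Data were normalized to DMSO (basal) and 100 uM tamoxifen (100% inhibition), and AC50 came from Hill fits.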

Assay [10] is described as follows: Cell Viability - HepG2 (AID 433; calls by dose curve;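 further: potency means the concentration at half of the fitted maximal effect; potency for ATP loss meaning cytotoxicity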). Particulars: qHTS. The essentials:
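HepG2 hepatocellular carcinoma cells (1500/well) were treated with compounds for 40 h at 37 °C in complete medium; intracellular ATP was read by CellTiter-Glo luminescence. Data were normalized to DMSO and 100 uM tamoxifen, and AC50 came from Hill fits.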

Assay [11] in a line: Cell Viability - MRC5 (AID 434; calls by dose curve;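 further: potency means the concentration at half of the fitted maximal effect; potency reflects cytotoxicity seen as loss of intracellular ATP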). As to conditions: MRC5 lung fibroblast viability, qHTS. The essentials:
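MRC5 normal human lung fibroblasts (1500/well) were treated with compounds for 40 hr at 37 °C in complete medium, and viable cells were measured as intracellular ATP by CellTiter-Glo luminescence. AC50 came from Hill fits, normalized to DMSO and 100 uM tamoxifen.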

Assay [12] can be described thus: Cell Viability - SK-N-SH (AID 435; calls by dose curve;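 further: potency means the concentration at half of the fitted maximal effect; compound exposure lasted 40 h at 37 °C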). As to conditions: SK-N-SH neuroblastoma cell viability qHTS. The essentials:
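SK-N-SH human neuroblastoma cells (1500/well) were exposed to compounds in complete medium for 40 h at 37 °C, and intracellular ATP was then measured by CellTiter-Glo luminescence. AC50 was taken from Hill fits, normalized to DMSO and 100 uM tamoxifen.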

The nature of assay [13]: Cell Viability - NIH 3T3 (AID 541; active means well fitted curve in the direction sought with a large enough effect; an effect the other way counts as inactive or inconclusive;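 further: plate controls were DMSO alone for no effect and tamoxifen positive control for full effect; nearly all actives have a fitted effect of over 25% in size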). Particulars: NIH 3T3 cell viability, qHTS; activity change, negative = cytotoxicity: at 92.2 µM (top of the series). Put shortly: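 NIH 3T3 mouse embryo fibroblasts (1000 cells/well) were plated in complete medium and treated with compound for 40 hr at 37 °C. Viability was read as intracellular ATP by CellTiter-Glo luminescence; AC50 values came from Hill-equation fits of concentration-response data.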

Assay [14] can be described thus: Cell Viability - HUV-EC-C (AID 542; active means well fitted curve in the direction sought with a large enough effect; an effect the other way counts as inactive or inconclusive; further: on the % scale 0 is the no-effect control and ±100 the full control effect; nearly all actives have a fitted effect of over 35% in size). The essentials: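 HUV-EC-C normal human vascular endothelial cells, 1000 cells/well, pre-incubated 5 hr at 37 °C, then exposed to compounds for 40 hr at 37 °C in complete medium. Viability measured as intracellular ATP by CellTiter-Glo luminescence; AC50 from Hill fits.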
The nature of assay [15]: Cell Viability - H-4-II-E (AID 543; active means well fitted curve in the direction sought with a large enough effect; an effect the other way counts as inactive or inconclusive; further: nearly all actives have a fitted effect of over 35% in size; further: potency means the concentration at half of the fitted maximal effect). Put shortly:
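Rat hepatoma H-4-II-E cells (1500/well) were plated, incubated 5 hr at 37 °C, then exposed to compounds for 40 hr at 37 °C. Cellular ATP was read by CellTiter-Glo luminescence; AC50 came from Hill-equation fits of concentration-response data.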

Assay [16] in a line: Cell Viability - SH-SY5Y (AID 544; active means well fitted curve in the direction sought with a large enough effect; an effect the other way counts as inactive or inconclusive;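 further: 0% = DMSO alone and -100% = 100 µM tamoxifen; nearly all actives have a fitted effect of over 55% in size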). As to conditions: SH-SY5Y neuroblastoma cell viability. The essentials:
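Human neuroblastoma SH-SY5Y cells (1500/well) in complete medium were exposed to compounds for 40 hr at 37 °C; intracellular ATP was then quantified by CellTiter-Glo luminescence after 20 min at room temperature. AC50 came from Hill-equation concentration-response fits.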

The nature of assay [17]: Cell Viability - Renal Proximal Tubule (AID 545; active means well fitted curve in the direction sought with a large enough effect; an effect the other way counts as inactive or inconclusive;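 further: 0% = DMSO only and -100% = 100 µM tamoxifen; nearly all actives have a fitted effect of over 40% in size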). Put shortly: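 Primary rat renal proximal tubule cells (1000/well) were treated with compounds for 40 hr at 37 °C in complete medium. Intracellular ATP was measured by CellTiter-Glo luminescence, and AC50 values came from Hill-equation fits of concentration-response data.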
Assay [18] is described as follows: Cell Viability - Mesenchymal (AID 546; active means well fitted curve in the direction sought with a large enough effect; an effect the other way counts as inactive or inconclusive;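 further: cells exposed to compound for 40 hours before reading; 0% = DMSO only and -100% = 100 µM tamoxifen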). The essentials: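 Normal human renal glomerulus-derived kidney mesenchymal cells, 1000 per well in complete medium, were treated with compounds for 40 hr at 37 °C. Viability was read as intracellular ATP by CellTiter-Glo luminescence; AC50 values came from Hill-equation fits of qHTS concentration-response data.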
Assay [19] is described as follows: Cellular Toxicity (caspase-3) HepG2 (AID 654; active means well fitted curve in the direction sought with a large enough effect; an effect the other way counts as inactive or inconclusive;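 further: cells exposed to compound for 16 hours before reading; 0% = DMSO alone and 100% = caspase signal from 100 µM tamoxifen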). Put shortly:
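HepG2 cells (1500/well) in complete medium were treated with compounds for 16 hr at 37 °C. Caspase-3/7 activity was then read as luminescence from peptide-aminoluciferin cleavage. AC50 came from Hill fits, normalized to DMSO and 100 uM tamoxifen.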

A short description of assay [20]: Stat Signaling Pathway (AID 446).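 Further: ME-180 cervical cancer cells given 40 pM IL-6 alongside compound; SIE-controlled beta-lactamase reporter measured as 460/530 nm FRET emission ratio; on the % scale 0 is the no-effect control and ±100 the full control effect.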 As to conditions: ME-180 SIE beta-lactamase reporter, IL-6 stimulated, 5 h; at 17.2 µM (top of the series) unless noted. Put shortly: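 ME-180 cells carrying a SIE-driven beta-lactamase reporter are stimulated with 40 pM IL-6 for 5 h at 37C in the presence of compound. The 460/530 nm FRET substrate ratio is read after 2.5 h at RT. Data are normalised to 300 pM IL-6 and to 125 nM JAK inhibitor controls.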

The mark [21] stands for this setting: viability change, negative = cytotoxic: at 92.2 µM (top of the series).

Chain of Glucocorticoid receptor (Homo sapiens) (P04150 whole entry, looked up): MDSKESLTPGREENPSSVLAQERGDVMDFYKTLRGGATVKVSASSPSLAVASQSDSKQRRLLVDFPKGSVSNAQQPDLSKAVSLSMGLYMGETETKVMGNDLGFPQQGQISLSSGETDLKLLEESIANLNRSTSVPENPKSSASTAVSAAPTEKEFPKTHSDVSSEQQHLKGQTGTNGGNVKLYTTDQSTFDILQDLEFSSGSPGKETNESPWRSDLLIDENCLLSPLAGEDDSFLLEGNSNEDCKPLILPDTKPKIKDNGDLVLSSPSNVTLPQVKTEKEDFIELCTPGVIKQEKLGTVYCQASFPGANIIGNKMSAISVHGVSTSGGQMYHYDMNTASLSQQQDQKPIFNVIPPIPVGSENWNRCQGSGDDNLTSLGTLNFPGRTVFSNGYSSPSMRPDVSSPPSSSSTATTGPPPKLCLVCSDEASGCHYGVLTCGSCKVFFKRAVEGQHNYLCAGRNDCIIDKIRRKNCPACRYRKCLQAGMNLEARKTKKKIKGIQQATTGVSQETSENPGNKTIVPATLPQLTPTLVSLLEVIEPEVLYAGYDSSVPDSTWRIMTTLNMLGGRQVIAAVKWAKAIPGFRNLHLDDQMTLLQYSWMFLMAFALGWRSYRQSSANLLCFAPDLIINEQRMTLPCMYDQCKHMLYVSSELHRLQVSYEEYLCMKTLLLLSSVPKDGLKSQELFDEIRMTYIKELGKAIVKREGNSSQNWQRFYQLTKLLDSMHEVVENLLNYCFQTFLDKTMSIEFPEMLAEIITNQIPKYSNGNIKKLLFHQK
Chain of 3',5'-cyclic-AMP phosphodiesterase 4B (Homo sapiens) (Q07343 whole entry, looked up): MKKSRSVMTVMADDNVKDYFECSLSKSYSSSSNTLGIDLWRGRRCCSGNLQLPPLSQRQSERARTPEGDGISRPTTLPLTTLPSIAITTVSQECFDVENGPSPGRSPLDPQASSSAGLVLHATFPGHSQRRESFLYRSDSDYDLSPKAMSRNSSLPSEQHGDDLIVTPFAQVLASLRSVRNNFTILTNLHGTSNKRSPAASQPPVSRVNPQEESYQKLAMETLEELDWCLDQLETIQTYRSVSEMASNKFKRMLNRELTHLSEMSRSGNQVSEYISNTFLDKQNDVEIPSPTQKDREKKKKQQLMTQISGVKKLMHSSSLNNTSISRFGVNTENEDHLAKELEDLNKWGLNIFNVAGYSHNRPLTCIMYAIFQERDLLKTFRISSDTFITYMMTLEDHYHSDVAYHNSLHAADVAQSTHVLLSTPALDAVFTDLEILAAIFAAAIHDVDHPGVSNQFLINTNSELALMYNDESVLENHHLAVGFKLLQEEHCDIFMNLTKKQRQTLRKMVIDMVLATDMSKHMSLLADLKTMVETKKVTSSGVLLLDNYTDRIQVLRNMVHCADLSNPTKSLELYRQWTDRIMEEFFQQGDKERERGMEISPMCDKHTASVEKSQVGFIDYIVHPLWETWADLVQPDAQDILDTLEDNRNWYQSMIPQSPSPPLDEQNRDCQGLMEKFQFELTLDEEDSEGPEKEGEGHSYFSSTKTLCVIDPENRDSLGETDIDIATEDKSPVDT

Turning to `NC(=O)c1cccc(N)c1`, the activity change, negative = inhibition in [1] is 11.6% [at 38 µM]; in assay [3], 1.89% [at 38 µM]. Further, the Potency is 15.8 µM (active) in assay [2] and over 46 µM in [4]. In assay [5], the Potency entry is “inactive”. For the same compound, the compound was classed as inactive in [6].
Take `COC(=O)Nc1nc2ccc(C(=O)c3ccccc3)cc2[nH]1`: the activity change, negative = inhibition in [1] was 17.1% and -8.17%. For the same compound, the Potency in [2] is 3.98 µM (active); in assay [4], over 20.6 µM. Moreover, in [5], the Potency entry was “inactive”. Besides, in assay [6], the compound was called inactive.
On to `Cc1cc(NS(=O)(=O)c2ccc(N)cc2)no1`, for which the activity change, negative = inhibition in [1] was 3.59% and 0.387%; in assay [3] it was 1.34% and -21.2%. The Potency in assay [7], in [8], in assay [9], in [10], in [11] and in [12] was over 92 µM throughout. Moreover, in assay [4], the Potency is over 20.6 µM. Also, the Potency entry in assay [5], in assay [14], in [15], in [16] (setting [21]), in assay [17] and in [18] was “inactive” in each case. Moreover, the Potency entry in assay [19] was “inactive”. Besides, the activity change, negative = cytotoxicity in assay [13] was -14.5%. Besides, in assay [6], the call was inactive.
`OCc1ccc(-c2nn(Cc3ccccc3)c3ccccc23)o1`: the activity change, negative = inhibition in assay [1] is -16.4% [at 38 µM]; in [3], 4.66% [at 38 µM]. Moreover, the Potency was 1.58 µM (active) in [2] and over 46 µM in assay [4]. Besides, in assay [6], the compound was called inactive.
As to `CCCCOc1ccc(CC(=O)NO)cc1`, the activity change, negative = inhibition in assay [1] was -22.1% and -10.8%; in assay [3], -5.9% and 15%. Besides, the Potency in [2] was 1.58 µM (active); in assay [4], over 20.6 µM. Further, the Potency result in assay [5] is “inactive”.
Take `COc1cc(NS(=O)(=O)c2ccc(N)cc2)nc(OC)n1`: the activity change, negative = inhibition in assay [1] was 1.62% and 1.87%; in [3] it was -19.2%. The Potency result in assay [2] and in assay [5] was “inactive” each time. Also, the Potency in assay [4] is over 20.6 µM. The call in assay [6] was inactive.
As to `CCn1cc(C(=O)O)c(=O)c2cc(F)c(N3CCNCC3)nc21`, the activity change, negative = inhibition in assay [1] is -5.75% and 5.53%; in assay [3] it was -11.9% and 9.94%. The Potency result in assay [2] and in assay [5] was “inactive” in each case. Besides, in assay [6], the compound was classed as inactive.
Take `CCCOc1ccc(C(=O)OCCN(CC)CC)cc1N`: the activity change, negative = inhibition in [1] was 5.39%; in assay [3] it was -19.1%. Also, the results for the Potency in [2] and in assay [4] were 5.01 µM (active) and over 20.6 µM, respectively. Moreover, the activity, negative = inhibition in [20] is 1.44%. The Potency entry in [5] was “inactive”. Also, in assay [6], the compound was classed as inactive.
For the compound `COc1ncnc(NS(=O)(=O)c2ccc(N)cc2)c1OC`, the activity change, negative = inhibition was -3.45% in assay [1] and -25.1% in [3]. The Potency result in assay [2] and in assay [5] was “inactive” in each case. Moreover, the compound was classed as inactive in assay [6].
As for `Cc1noc(NS(=O)(=O)c2ccc(N)cc2)c1C`, the activity change, negative = inhibition was 3.21% and 4.22% in assay [1]; -7.16% and 11.7% in assay [3]. The Potency entry in assay [2], in [5], in assay [14], in [15], in assay [16] (setting [21]) and in [17] was “inactive” in each case. Further, the Potency result in assay [18] and in [19] was “inactive” in each case. Besides, the Potency in assay [7], in assay [8], in [9], in assay [10], in assay [11] and in assay [12] was over 92 µM in each case. Besides, the activity change, negative = cytotoxicity in [13] is -8.82%. Also, the outcome in assay [6] was inactive.
On to `CC(=O)[C@H]1CC[C@H]2[C@@H]3CCC4=CC(=O)CC[C@]4(C)[C@H]3CC[C@]12C`, for which the results for the activity change, negative = inhibition in assay [1] and in [3] were 1.43% and -29.5%, respectively. Also, the Potency was over 92 µM in [7]; 48.5 µM (active) in assay [9]; over 92 µM in assay [10]; over 92 µM in assay [11]; over 92 µM in assay [12]; 39.8 µM (active) in [15]. In addition, the Potency result in assay [5], in assay [14], in assay [18] and in assay [19] was “inactive” in each case. In [13], the activity change, negative = cytotoxicity is -129% (active). Also, the values for the viability change, negative = cytotoxic in assay [16] (at 92.2 µM (top of the series)) and in assay [16] (setting [21]) were -22.5% and -101% (active), respectively.
`COc1ccc2c(c1)c(CC(=O)OCC(=O)O)c(C)n2C(=O)c1ccc(Cl)cc1`: the activity change, negative = inhibition in assay [1] is -9.7% and -8.22%; in [3], 2.54% and 1.97%. The Potency result in assay [2] and in assay [5] was “inactive” in each case. Moreover, the Potency in assay [4] was over 20.6 µM. Also, in assay [6], the result was inactive.
With `Cc1cccc(N(C)C(=S)Oc2ccc3ccccc3c2)c1`, the activity change, negative = inhibition in [1] is -6.52% and 9.03%. Besides, the Potency in [2] is 2.51 µM (active); in [4] it was over 20.6 µM. In assay [20], the activity, negative = inhibition was 4.85% and -13.1%.
